From PubChem BioAssay (NCI)
About 83,000 compounds went through this panel and 20% of them were active in at least one assay; those are over-represented in the sample as a whole.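 The endpoint reported here, percent growth, reads 100 for growth as untreated, 0 for no net growth and -100 for all cells dead.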 Active and inactive are the calls of the source. Rule for the calls: active = growth percent below 10; inactive = the rest.

What was measured:
Assay in all cases: NCI-60 one-dose screen, 48 h (100 = growth as untreated, 0 = no growth, -100 = all killed)
Conditions in all cases: 10 µM unless noted
[1] = system: NCI-H23 lung
[2] = system: NCI-H226 lung
[3] = system: NCI-H322M lung
[4] = system: HOP-62 NSCLC
[5] = system: NCI-H460 lung
[6] = system: HOP-92 NSCLC
[7] = system: NCI-H522 lung
[8] = system: A549/ATCC NSCLC
[9] = system: 786-0 renal
[10] = system: COLO 205 colon

Measured: growth

COc1ccc(-c2cn(-c3cccc(C(=O)/C=C/c4ccc(O)c(OC)c4)c3)c(=O)[nH]2)cc1
active: [7] -4.38%
inactive: [1] 62.5% | [2] 93.6% | [3] 64.8% | [4] 113% | [5] 31.7% | [6] 22.6% | [8] 31.5% | [9] 34.5% | [10] 105%

C[C@@H](C[C@H](CC1CC1)c1ccccc1)c1ccc2ccccc2c1
inactive: [1] 100% | [2] 109% | [3] 101% | [4] 104% | [5] 100% | [6] 102% | [7] 95.2% | [8] 98.2% | [9] 101% | [10] 109%

Oc1ccc(CCCCCCc2ccc(O)cc2)cc1
inactive: [1] 59.5% | [2] 101% | [3] 92% | [4] 80.6% | [5] 46.4% | [6] 64% | [7] 56.6% | [8] 47.6% | [9] 14.2% | [10] 103%

NC(=Nc1ccccc1)SCCCSC(N)=Nc1ccccc1
inactive: [1] 92.6% | [2] 93.6% | [3] 81.8% | [4] 96.5% | [5] 100% | [6] 41.6% | [7] 69.2% | [8] 89.5% | [9] 102% | [10] 78.7%

CC(OC(=O)Nc1cccc(Cl)c1)C(=O)O (centres undefined)
inactive: [1] 97.9% | [2] 96.4% | [3] 101% | [4] 86.7% | [5] 108% | [6] 92.2% | [7] 80.9% | [8] 99.1% | [9] 96% | [10] 113%

O=C(O)/C=C(\c1nc2ccc([N+](=O)[O-])cc2[nH]1)c1cc(Cl)ccc1O
active: [1] 4.9% | [6] 8.34% | [7] 2.47%
inactive: [2] 34.4% | [3] 33.6% | [4] 42.8% | [5] 14.4% | [8] 27% | [9] 44% | [10] 27.5%

COc1ccc2[nH]c(C(=O)OCc3ccc4c(Br)cc(Br)c(O)c4n3)cc2c1
inactive: [3] 43.1%
active: [1] -62.4% | [2] -64.7% | [4] 7.47% | [5] -75.1% | [6] -59.8% | [7] -68% | [8] -10.2% | [9] -81.8% | [10] -80.2%

CCOC(C)(c1ccc(Cl)cc1)C1CCNCC1 (centres undefined)
inactive: [1] 101% | [2] 116% | [3] 105% | [4] 93.3% | [5] 70.3% | [6] 85.2% | [7] 107% | [8] 67.9% | [9] 91.9% | [10] 118%

CCCCn1c(-c2ccc(F)cc2)nc2cc(OC)c(OC)cc2c1=O
active: [4] -11.2%
inactive: [1] 101% | [2] 93.8% | [3] 78% | [5] 112% | [6] 66.1% | [7] 93.7% | [8] 19.7% | [10] 121%

Cc1ccc(NC(=O)c2[nH]c(SCCN(C)C)nc2-c2ccc(F)cc2)cc1Nc1ccc2ncn(C)c(=O)c2c1
inactive: [1] 42.1% | [2] 63.9% | [3] 67% | [4] 58.5% | [5] 56.3% | [6] 38.7% | [7] 69.5% | [8] 40.3% | [9] 72.8% | [10] 14.5%

CCNS(=O)(=O)c1ccc(C)cc1
inactive: [1] 100% | [2] 103% | [3] 102% | [4] 100% | [5] 101% | [6] 69.7% | [7] 114% | [8] 95.8% | [9] 110% | [10] 113%

Cc1nc2ccc(Nc3nc(Cl)nc(N4CCOCC4)n3)cc2n1Cc1ccccc1
inactive: [1] 16.5% | [2] 82.5% | [3] 51% | [4] 50.1% | [5] 91.3% | [6] 36.1% | [8] 92% | [9] 68.3% | [10] 100%
active: [7] -38.6%

CC1=NC(c2ccc(Cl)cc2)C2=C(N1)/C(=C/c1ccc(Cl)cc1)CCC2 (centres undefined)
inactive: [1] 81.8% | [2] 113% | [3] 94.5% | [4] 106% | [5] 99.4% | [6] 86.4% | [7] 98.6% | [8] 89% | [9] 92.7% | [10] 99%

COc1cc2nccc(Oc3ccc(NC(=O)C4(C(=O)Nc5ccc(F)cc5)CC4)cc3)c2cc1OC(=O)c1ccc(N)cc1
inactive: [1] 37.8% | [2] 55.7% | [3] 43% | [4] 11.7% | [5] 24.7% | [7] 21.4% | [8] 33.6%
active: [6] -13.3% | [9] -17.4% | [10] -36.5%

COc1ccc(/C=C/C(=O)c2ccc(NC(=O)CSc3nnc(-c4ccc(OC)cc4)n3-c3ccccc3)cc2)cc1
inactive: [1] 99.2% | [2] 99.2% | [3] 103% | [4] 101% | [5] 107% | [6] 106% | [7] 91.4% | [8] 80.2% | [9] 102% | [10] 107%

CC(=O)c1cccc(Nc2ncnc3ccc(NC(=O)c4ccco4)cc23)c1
inactive: [1] 88.7% | [2] 87.6% | [3] 102% | [4] 113% | [5] 96.1% | [6] 71.7% | [7] 83.3% | [8] 90.4% | [9] 89.5% | [10] 98.5%

COCCCNCC(=O)Nc1c(C)cccc1C
inactive: [1] 110% | [2] 106% | [3] 139% | [4] 107% | [5] 116% | [6] 103% | [7] 112% | [8] 96.7% | [9] 93.8% | [10] 109%

COC(=O)c1cc(Cl)cc([N+](=O)[O-])c1O
inactive: [1] 111% | [2] 97.9% | [3] 115% | [4] 104% | [5] 116% | [6] 83.8% | [7] 99.5% | [8] 105% | [9] 108% | [10] 115%

COc1cc2c(cc1OC)C(=O)OC2
inactive: [1] 118% | [2] 93.4% | [3] 116% | [4] 113% | [5] 110% | [6] 75.5% | [7] 111% | [8] 104% | [9] 114% | [10] 134%

O=C(/C=C/c1cc([N+](=O)[O-])ccc1Cl)c1ccccc1
inactive: [1] 87.6% | [2] 86.5% | [3] 88.1% | [4] 103% | [5] 97.6% | [6] 73.7% | [7] 82.9% | [8] 91.5% | [9] 78.4% | [10] 109%

COc1cc(C2C=C(C)N=C3SC=NN32)cc(OC)c1OC (centres undefined)
inactive: [1] 100% | [2] 108% | [3] 112% | [4] 102% | [5] 108% | [6] 91.4% | [7] 104% | [8] 101% | [9] 112% | [10] 115%

C#CC[C@@H]1C[C@]2(C)[C@H]3CC=C4[C@H]5[C@@H](C)[C@H](C)CC[C@]5(C(=O)NCCCN5CCN(CCCN)CC5)CC[C@@]4(C)[C@]3(C)CC[C@H]2C(C)(C)[C@H]1OC(C)=O
active: [3] -48.2% | [5] -60.7% | [6] -20.5% | [7] -55.4% | [8] -23.5% | [9] -97% | [10] -69.9%
inactive: [1] 19.8% | [2] 86.5% | [4] 58.9%

Clc1ncnc2scc(C3COc4ccccc4O3)c12 (centres undefined)
inactive: [1] 95.9% | [2] 75.3% | [3] 98.6% | [4] 105% | [5] 106% | [6] 78.9% | [7] 53.6% | [8] 95.5% | [9] 104% | [10] 100%

N[C@@H](CO)C(=O)O
inactive: [1] 91% | [2] 97.7% | [3] 103% | [4] 105% | [5] 107% | [6] 89.8% | [7] 107% | [8] 102% | [9] 95.1% | [10] 106%

Cc1cc(C)c([O-])c(CN(C)CCN(C)Cc2cc(C)cc(C)c2[O-])c1.O=C([O-])c1cccc(C(=O)[O-])n1.[Ti+4]
active: [3] 8.44% | [5] -68.7% | [6] -53.1% | [7] -47% | [10] 2.03%
inactive: [1] 10.4% | [2] 31% | [4] 12.5% | [8] 23.3% | [9] 11.9%
